Results on 84 sequences are retold here after article PMC10668032, “Altered binding affinity of SIX1-Q177R correlates with enhanced WNT5A and WNT pathway effector expression in Wilms tumor”.

In all, about 33,000 sequences were measured (“e-score”: median about -0.053, highest 2% from about 0.38 on). What follows is part of a selection rich in the highest values, with near analogues and random picks from the rest.

The target in the test is T1, SIX1 homeodomain (reference allele) (human, UniProt Q15475 108-198).
T1 sequence: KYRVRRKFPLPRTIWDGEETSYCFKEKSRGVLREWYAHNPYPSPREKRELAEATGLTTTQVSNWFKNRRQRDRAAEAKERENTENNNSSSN
As to the kind of experiment: universal protein binding microarray; Universal all-10-mer PBM (8x60K, AMADID 030236), 300 nM GST-tagged protein, Alexa Fluor 488 anti-GST; buffer, salt, pH and temperature not stated (as in Berger); high values mean tight binding. The note with it: protein: ivt; tags: N-terminal GST; dsDNA, one strand shown. The gist of the method:
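GST-tagged homeodomains were made by in vitro transcription/translation and quantified by anti-GST western blot against a recombinant GST standard curve. They were applied in duplicate at 300 nM final concentration to universal 'all 10-mer' protein binding microarrays (8×60K format). Binding was quantified as 8-mer E-scores with the Universal PBM Analysis Suite.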
Regarding ATCTCAGG, the binding signal was 0.164 ± 0.0156 E-score. The value for ATCGATAG was 0.2745 ± 0.00192 E-score. As to GGATATAC, the binding signal is 0.406 ± 0.0168 E-score. The value for ATATCTAC was 0.387 ± 0.0445 E-score; that for TAGGATAA was 0.21 ± 0.0705 E-score; that for CCCTTCGG was 0.2259 ± 0.00107 E-score. Then ATCGTCAC, with 0.279 ± 0.00711 E-score; and AGATCGCG, with 0.22 ± 0.0358 E-score. The value for ACGCTATC was 0.296 ± 0.0306 E-score; that for ATGAGAAG was 0.176 ± 0.0788 E-score.

Turning to ATAGGATG, the binding signal stood at 0.211 ± 0.00535 E-score. Then CGTAATAC, with 0.256 ± 0.0115 E-score; and CATACAGA, with 0.196 ± 0.0391 E-score. The value for AGCTCGAT was 0.227 ± 0.00607 E-score; that for ATGAGATG was 0.243 ± 0.00629 E-score; that for TATCGATA was 0.342 ± 0.0612 E-score. As to ATATGACC, the binding signal came out at 0.189 ± 0.0241 E-score. Take AGAGTGAG: the binding signal was found to be 0.172 ± 0.0561 E-score.

Turning to ATGTATTG, the binding signal amounted to 0.209 ± 0.0502 E-score. The value for CAACACCC was 0.24 ± 0.00973 E-score. Then ATACCAGA, with 0.299 ± 0.0031 E-score; and GAGCGATC, with 0.279 ± 0.0379 E-score; and CGTATCCA, with 0.403 ± 0.0252 E-score. Then CATATCAA, with 0.452 ± 0.0378 E-score; and AGATACAG, with 0.246 ± 0.0181 E-score; and ATTGAGTA, with 0.192 ± 0.0104 E-score.

Take AACGTATC: the binding signal came to 0.385 ± 0.067 E-score.

As to ATCTGGCC, the binding signal was determined as 0.181 ± 0.0229 E-score. Then AGGGGTAC, with 0.178 ± 0.0933 E-score; and ATCATGAG, with 0.23 ± 0.0357 E-score; and AGTTATCC, with 0.295 ± 0.00593 E-score. Then CGATATGA, with 0.311 ± 0.0729 E-score. Then ATATCGGA, with 0.427 ± 0.0311 E-score; and TACACCCA, with 0.341 ± 0.0149 E-score; and CAATCCCG, with 0.155 ± 0.0636 E-score. ACCGATCT: the binding signal was 0.251 ± 0.0228 E-score. Take ACTGGGAT: the binding signal was 0.239 ± 0.0081 E-score. Then GAGATCTC, with 0.292 ± 0.0824 E-score; and CGAGACGA, with 0.156 ± 0.029 E-score. The value for GATATGAC was 0.357 ± 0.048 E-score; that for ACTGATCA was 0.181 ± 0.00344 E-score; that for TAACACCA was 0.299 ± 0.0116 E-score.

Consider AGGATCGC, for which the binding signal was determined as 0.27 ± 0.0489 E-score. The value for GATACTCC was 0.45 ± 0.00694 E-score; that for CCTGATCA was 0.306 ± 0.0156 E-score. The value for AGTATTGA was 0.193 ± 0.0395 E-score; that for CGCGGATA was 0.3882 ± 0.00207 E-score. Regarding CGTGTATC, the binding signal was determined as 0.404 ± 0.0303 E-score. Consider ATTATATA, for which the binding signal was 0.254 ± 0.0255 E-score. The value for AGATCGGG was 0.294 ± 0.0193 E-score; that for ATCTATCC was 0.372 ± 0.0185 E-score; that for CAATATCC was 0.37 ± 0.00402 E-score. The value for ATATCAAC was 0.418 ± 0.0449 E-score. The value for CATCCTCC was 0.153 ± 0.0426 E-score; that for ATACAGTC was 0.163 ± 0.00378 E-score. Turning to GCCTGATA, the binding signal stood at 0.321 ± 0.0449 E-score. The value for GTTTGATA was 0.379 ± 0.067 E-score. Then ATATGATA, with 0.443 ± 0.0314 E-score; and ATGAAACC, with 0.242 ± 0.0415 E-score. With CCCCATCA, the binding signal is 0.152 ± 0.0305 E-score.

With ATACCTGA, the binding signal was found to be 0.3668 ± 0.00206 E-score. The value for GGTGTAAC was 0.309 ± 0.00742 E-score; that for GGCTGATA was 0.422 ± 0.00103 E-score; that for ATATGCGC was 0.27 ± 0.0371 E-score. Then AGTATCCC, with 0.412 ± 0.00869 E-score; and ATACCACA, with 0.3 ± 0.00694 E-score; and GGTGTCTA, with 0.35 ± 0.0308 E-score. On to GTATCAAA, for which the binding signal was found to be 0.452 ± 0.0436 E-score. With AATGGTAT, the binding signal was 0.381 ± 0.00619 E-score. Then AAGATATT, with 0.214 ± 0.124 E-score.

Regarding CCTTGATC, the binding signal was found to be 0.243 ± 0.0361 E-score. Then CAGGTAGA, with 0.15 ± 0.00481 E-score; and ATATCAAA, with 0.374 ± 0.0809 E-score; and CACTGATC, with 0.284 ± 0.00727 E-score. Regarding GGATCAAA, the binding signal was found to be 0.372 ± 0.0497 E-score. The value for ATGGTGTA was 0.305 ± 0.00747 E-score; that for AATACGAG was 0.233 ± 0.00564 E-score. Regarding ATCCCTTC, the binding signal amounted to 0.303 ± 0.0125 E-score. The value for GCATATTA was 0.249 ± 0.0567 E-score; that for CGTAACAC was 0.205 ± 0.0442 E-score; that for AAACGATC was 0.216 ± 0.065 E-score.

As for AGAAGATC, the binding signal worked out at 0.231 ± 0.077 E-score. The value for CCGTATAC was 0.36 ± 0.00586 E-score. Then GTAGATAC, with 0.289 ± 0.0214 E-score.
